Most compounds without a hit are left out; they make up all but 7.2% or so of the library.
ALR H2O2 inh: blocks human ALR sulfhydryl oxidase activity; purified ALR, DTT oxidation, H2O2 HRP-luminol luminescence; inhibition, % (no concentration beside the values); actives 3.8% (n = 290,000); P55789; AID 485317;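 active means mean replicate inhibition above about 79%, with every replicate also reaching it, limit read from the data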
AHR act: human AHR activation | activation, % at 5 µM | P35869 | actives 2.5% (n = 320,000) | AHR-responsive luciferase reporter cells, luminescence; in the data active means activation above about 47%
VLA-4 inh: inhibition in a human VLA-4 binding assay; P13612; VLA-4 expressing cells, ligand binding flow cytometry; inhibition, % (about 7 µM as worked out from the volumes in the protocol); actives 0.2% (n = 330,000); AID 2557; in the data active means inhibition above about 50%
SUMO Mot1 rescue: SUMOylation pathway inhibition by Mot1-301 growth rescue; S. cerevisiae Mot1-301 growth rescue, ATP luminescence, 38.5C; percent above DMSO median, 100 means doubled; growth rescue, % at 18.8 µM; actives 1% (n = 320,000); AID 2716;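 active means every valid replicate shows activation above 250% relative to neutral control wells; inactive means the rest, any valid replicate at or below 250%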
Bfl-1 A1 inh: inhibitors of the anti-apoptotic protein A1, read as caspase activation | actives 0.066% (n = 330,000) | caspase activation, % (no concentration beside the values) | MEF A1-2A-BIM cells, Caspase-Glo 3/7 luminescence, 3 h; percent of clofoctol response, vehicle zero | AID 2462;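 active means over half of replicate activation scores above 10%, or exactly half above 10 with the replicate mean above 10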
Efflux pump mplx: inhibitors of Candida antifungal efflux pumps expressed in yeast; actives 0.44% (n = 330,000); inhibition, % at 10 µM; S. cerevisiae Candida pump triplex, Nile Red efflux; AID 485275;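 active means plate passing quality check with inhibition over a set limit, or well fluorescence over plate mean plus 4 SD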;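 further: Nile Red retained in pooled yeast measured as flow cytometry median fluorescence; higher means more Nile Red kept so more efflux inhibition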
Each line names hits and unclear results; the compound was inactive in the other large screens; ! = not active in a repeat.

Cn1c(-c2cccc(Br)c2)cnc1NCc1cccnc1	ALR H2O2 inh 85
O=C(Nc1nc2c(Cl)ccc(Cl)c2s1)C1CC1	none
OCCN(CCO)CC(O)CN1c2ccccc2Sc2ccccc21 (centres undefined)	ALR H2O2 inh 98.7
CSc1ccccc1C(=O)Nc1ccc2c(c1)OCO2	AHR act 54.0
Cc1ccccc1C(=O)NC1CCN(C(=O)N(c2ccccc2)c2ccccc2)CC1	ALR H2O2 inh 86.0
C[C@@]12CCC3[C@@](CCC4[C@@]3(C)CCC[C@@]4(C)C(=O)N3CCCCC3)(CC1=O)C2 (some centres undefined)	none
O=C(Nc1ccc(NC(=O)c2cc([N+](=O)[O-])ccc2N2CCOCC2)cc1)c1cccs1	none (no result: ALR H2O2 inh)
COc1cnc(-c2ccccn2)nc1Oc1ccccc1Cl	ALR H2O2 inh 98
O=C(CCN1C(=O)C2C3C=CC(C3)C2C1=O)N1CCN(c2ccc(F)cc2)CC1 (centres undefined)	ALR H2O2 inh 97.3
Cc1nnc(SCc2cccc3ccccc23)n(N)c1=O	none
CCOC(=O)c1ccc2c(c1)nc(SCC(=O)N1CCCCC1)n2CC	SUMO Mot1 rescue 293.4
COc1cc2c(cc1NC(=O)CSc1ccc(C)cc1)oc1ccccc12	none
O=C(CSc1nnc(-c2ccccc2)n1Cc1ccco1)NCc1ccc2c(c1)OCO2	ALR H2O2 inh inconclusive (no result: SUMO Mot1 rescue)
CCCN(C(=O)c1cccc(-n2cccc2)c1)c1c(N)n(Cc2ccccc2)c(=O)[nH]c1=O	none
CCOC(=O)Cc1csc(NC(=O)/C=C\c2ccccc2Cl)n1	none
C/C(O)=C(/C=Nc1ccccc1)C(=O)Nc1ccccc1	AHR act 48
COc1ccccc1CC(=O)c1ccc(OCc2ccccc2)cc1	AHR act 48
CCn1c2ccccc2c2cc(NC(=O)CSc3nccc(=O)[nH]3)ccc21	ALR H2O2 inh 98.4
CCS(=O)(=O)C1=NSC2=NC(=O)/C(=C\c3ccc(OS(=O)(=O)c4ccccc4)c(OC)c3)C(=N)N21	ALR H2O2 inh 97
CCN(CC)c1c([N+](=O)[O-])c(=O)oc2ccccc12	none
CC(C)C(=O)N1CCN(c2ccccc2N)CC1	ALR H2O2 inh 99
Oc1ccccc1-n1nc2ccc3nonc3c2n1	AHR act 75.7
O/N=C(\Cc1cscn1)c1ccc(O)cc1O	ALR H2O2 inh 82.1
CC1CC(C)CN(S(=O)(=O)c2ccc(NC(=O)c3ccc(=O)[nH]c3)cc2)C1 (centres undefined)	none
CCOc1ccccc1NC(=O)Cn1[nH]c(=O)c2ccccc2c1=O	AHR act 64.4
CC(=O)N1CCN(C(=S)NC(=O)c2c(-c3ccccc3Cl)noc2C)CC1	ALR H2O2 inh 95
CCc1ccc(Nc2nc(N)nc(CSc3nnnn3-c3ccccc3)n2)cc1	AHR act 50 (no result: ALR H2O2 inh)
COC(=O)c1cc(CSC(=N)N)ccc1OCCC(C)C	ALR H2O2 inh 99
Cc1cc2c(cc1C)CSC(c1ccccc1O)SC2	SUMO Mot1 rescue 273
CCCC(=O)Nc1nn(C)c2nc3c(C)cccc3cc12	none
Cc1cc(C(=O)N/N=C/c2ccc3c(c2)OCO3)c(C)o1	ALR H2O2 inh 94.6, AHR act 72.4
CCCN(CC(=O)Nc1ccccc1OC)C(=O)CCNC(=O)c1ccccc1OC	none
CNC(=S)N/N=C/c1c2ccccc2c(Cl)c2ccccc12	AHR act 48
C=CCNC(=O)CSc1nc2sc3c(c2c(=O)n1CCC)CCC3	none
N#Cc1cccc(-n2nnnc2-c2ccc3c(c2)OCO3)c1	AHR act 56.8
O=C1NC(=O)C(c2ccccc2)(c2ccccc2)N1	SUMO Mot1 rescue 332!
COc1ccc(/C=N/NC(=O)c2ccccc2Cl)cc1CSc1nc2ccccc2s1	none
CCOC(=O)/C(=N\Nc1cc(Cl)ccc1Cl)N1CC(C)OC(C)C1 (centres undefined)	none
CC1CCN(S(=O)(=O)c2cccc(C(=O)Oc3ccc([N+](=O)[O-])cc3)c2)CC1	none
Cc1ccc2nc(NC(=O)COC(=O)c3ccccn3)sc2c1	none
CN(C)S(=O)(=O)c1cc(NC(=O)c2ccc(-n3ccnc3)c([N+](=O)[O-])c2)ccc1Cl	AHR act 53
Cc1cc(C)c2nc(N3C(=O)C(O)=C(C(=O)c4ccco4)C3c3ccco3)sc2c1 (centres undefined)	ALR H2O2 inh 98
O=C(Nc1ccc2c(c1)OCO2)c1ccc[n+]([O-])c1	AHR act 48.3
COc1ccccc1N1CCN(C(=O)c2sc3nc(C)nc(N4CCN(c5ccccn5)CC4)c3c2C)CC1	none
CCOc1cc(C(=S)N2CCCCC2)ccc1OCC(=O)NCc1ccccc1	none
CCn1c(/C=C/c2cccc([N+](=O)[O-])c2)nc2ccccc2c1=O	AHR act 68.1
Cc1cc(C(F)(F)F)nc(Nc2nc(C)c3ccccc3n2)n1	AHR act 57.9
CCOC(=O)C1C(=O)NC(c2ccccc2)=NC1c1ccc(F)cc1 (centres undefined)	ALR H2O2 inh 98
Cc1c(CC(=O)O)c(=O)oc2c(C)c(OCc3ccccc3)ccc12	none (no result: AHR act)
COc1ccc(/C=N/Nc2nc(-c3cccnc3)nc3ccccc23)cc1OC	AHR act 68.4 (no result: ALR H2O2 inh)
O=C(N/N=C/c1ccc(O)c(O)c1)c1cccc(S(=O)(=O)N2CCCC2)c1	ALR H2O2 inh 99.0
Clc1ccccc1-c1nnc(-c2ccc3c(c2)OCO3)o1	none
O=C1Nc2ccc([N+](=O)[O-])cc2OC1CCN1CCOCC1 (centres undefined)	none (no result: ALR H2O2 inh)
CCC(O)(CC)C(=O)N/N=C/c1cc(Br)cc(Br)c1O	SUMO Mot1 rescue 493.9 (no result: ALR H2O2 inh)
CCOc1ccc(N2C(=O)CC(Cc3ccccc3OC)C2=O)cc1 (centres undefined)	none
COc1ccccc1NC(=O)CSCc1cc(=O)n2ccsc2n1	none
Cc1cc(C)n(-c2cc(-c3ccccc3)nc(C)n2)n1	SUMO Mot1 rescue 336
Cc1occc1C(=O)N/N=C/c1ccc2c(c1)OCO2	none
O=C(Nc1cc(Cl)ccc1Oc1ccccc1)C1=COCCO1	none
Cc1ccc(NC(=O)CSCC(=O)NC2=NCCS2)cc1	ALR H2O2 inh 98.5
O=C(c1ccco1)N1CCN(C(=S)Nc2ccccc2Cl)CC1	none
CC(NC(=O)NC(=O)c1ccc(Cl)cc1)c1ccccc1 (centres undefined)	none
O=C(C1CCN(S(=O)(=O)c2cccc3cccnc23)CC1)N1CCN(Cc2ccccc2)CC1	none (no result: ALR H2O2 inh, SUMO Mot1 rescue, Bfl-1 A1 inh)
CC(NC(=O)c1cc(-c2ccncc2)nc2ccc(Cl)cc12)C1CCCO1 (centres undefined)	SUMO Mot1 rescue 341
Cc1n[nH]c(=O)c2c(NC(=O)CSc3nn(-c4ccc(F)cc4)c(=S)s3)oc(C)c12	ALR H2O2 inh 99
CCCCCC[N+](C)(C)CCSSCC[N+](C)(C)CCCCCC	none
CC(=O)N1c2ccc(S(=O)(=O)N3CCCC(C(=O)Nc4ccc(F)cc4)C3)cc2CC1C (centres undefined)	none

Screens from PubChem.
